Experimental data taken from PubChem BioAssay (NCI).
Compounds without any hit were thinned out: in the full panel of roughly 79,000, 15% have a hit. Unmarked numbers belong to inactive results. Active and inactive are the calls of the source. No stated cut-off is given here; in the data, active means growth inhibition above about 70%; inactive means the rest.

Experiments:
[1] = NCI Yeast Anticancer Drug Screen. Data for the rad50 strain (AID 155);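 further: 0% = growth of vehicle-only cultures of the same strain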; conditions: S. cerevisiae rad50 strain growth inhibition; at 50.0 µM; stronger effect = higher value
Summary of the method: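 Genetically altered yeast (DNA repair pathway); compound treatment; growth inhibition vs vehicle ctrl.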

[2] = NCI Yeast Anticancer Drug Screen. Data for the mec2-1 strain (AID 157); conditions: S. cerevisiae mec2-1 strain, at 50.0 µM, stronger effect = higher value
Summary of the method: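 Cells of the genetically defined mec2-1 yeast strain are incubated with test compound. Inhibition of growth is calculated against vehicle-treated controls.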

[3] = NCI Yeast Anticancer Drug Screen. Data for the sgs1 mgt1 strain (AID 161);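 further: 0% = growth of cultures given vehicle only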; conditions: S. cerevisiae sgs1 mgt1 strain, at 50.0 µM, stronger effect = higher value
Summary of the method: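 Genetically altered yeast, compound exposure, growth inhibition relative to vehicle.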

[4] = NCI Yeast Anticancer Drug Screen. Data for the cln2 rad14 strain (AID 165);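 further: 0% = growth equal to vehicle treated cultures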; conditions: S. cerevisiae cln2 rad14 strain, at 50.0 µM, stronger effect = higher value
Summary of the method: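 The screen exposed genetically defined yeast (cln2 rad14) to test compounds and scored growth inhibition relative to vehicle-treated controls.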

[5] = NCI Yeast Anticancer Drug Screen. Data for the bub3 strain (AID 167); conditions: S. cerevisiae bub3 mutant strain, at 50.0 µM, stronger effect = higher value
Summary of the method: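 Yeast carrying a defined mutation is treated with each compound, and growth is compared with that of vehicle-exposed cells to give inhibition.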

[6] = NCI Yeast Anticancer Drug Screen. Data for the mlh1 rad18 strain (AID 175); conditions: S. cerevisiae mlh1 rad18 strain growth inhibition; at 50.0 µM; stronger effect = higher value
Summary of the method: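 Compound-treated yeast growth, normalised to vehicle controls. Strain bears defined DNA repair mutations.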

Row | Structure (SMILES) | growth inhibition [1] | growth inhibition [2] | growth inhibition [3] | growth inhibition [4] | growth inhibition [5] | growth inhibition [6]
1 | Cc1ccc(S(=O)(=O)Nc2ccc(S(C)(=O)=O)cc2)cc1 | 2.4% | -4.2% | -5.6% | -36.4% | 3.85% | 3.3%
2 | CN(C)c1ccccc1CC(=O)Nc1ccccc1 | -12.6% | 4.45% | -5.85% | -21.8% | 1.9% | 3.1%
3 | CCOC(=O)C(NC(=O)CC)(Nc1ccc(S(=O)(=O)Nc2ncccn2)cc1)C(F)(F)F (stereo unspecified) | -19.4% | -14.9% | -10.5% | 20.1% | -9.55% | -7.05%
4 | CCCCCCCCCCCCCCCCSc1cccc(C)c1 | 17.7% | 3.65% | 22.1% | -13.2% | 1.3% | 17.1%
5 | C=Cn1c2ccccc2c2ccccc21 | 46.9% | 18.9% | 26.9% | 15.2% | -6.75% | -0.55%
6 | N#Cc1ccc(OC(=O)Nc2ccccc2Cl)cc1 | 0.5% | -8.6% | 21.4% | 26.4% | 15.4% | 13.8%
7 | Clc1cc(Cl)c2ccc3c(Cl)cc(Cl)c4ccc1c2c43 | -18.6% | -33.3% | -10.8% | 7.3% | -30.8% | -20.6%
8 | CN(C)CCCNc1ccc2ncn3c4ccccc4c(=O)c1c23 | -2.15% | 6.2% | -3.35% | 20.9% | 1.5% | 22.4%
9 | CCOC(=O)N1C2CC=CCC1C1(c3ccccc3)OC2(c2ccccc2)c2ccccc21 | -16.7% | -3.95% | -4.6% | 5.05% | -1.05% | -24.1%
10 | CCCCc1c(OC)cc(O)c2c1C(=O)c1[nH]c(C(=O)O)c(O)c(=O)c1C2=O | -16.6% | -19.3% | -13.9% | -11.7% | -10.9% | -5.75%
11 | Cc1ccc(C(=O)/C=C(\C(=O)c2ccccc2)c2ccccc2)cc1C | 12.5% | 14.8% | 1.85% | 11.7% | 11.3% | 9.65%
12 | Cc1c(C2CC(=O)N(c3ccccc3)C2=O)c2ccccc2n1C (stereo unspecified) | -6.25% | -6% | -7.4% | -33.7% | 1.85% | -8.25%
13 | CON[N+]([O-])=NC(C)C | 27.6% | 6.3% | 21.6% | 11.5% | 17% | 21.8%
14 | CCCCc1c2c(nc3c1CCc1cc4cc5c(nc4nc1-3)-c1nc3c(c(CCCC)c1CC5)CCCC3)CCCC2 | 7.5% | 24.9% | 16.1% | -45.7% | 9.95% | 29.4%
15 | N#CCN1c2ccccc2CCC1Cl (stereo unspecified) | -10.9% | -17.6% | -5.05% | -7.45% | 11.2% | 12.4%
16 | CCOC(=O)c1cc(NC(C)=O)c(C)n1C | -5.4% | 8.6% | -3.45% | -26.6% | 11.1% | 16.4%
17 | O=c1oc2c(-c3c(O)c(=O)oc4ccccc34)cc(O)cc2s1 | 10.3% | 14.6% | 22.9% | 17.1% | 10% | 36%
18 | O=[N+]([O-])c1ccc(CS(=O)(=O)c2ccccc2)o1 | 21.4% | -1.45% | 24.5% | -15.9% | 1.15% | 4.6%

Row | Structure (SMILES) | growth inhibition [1] | growth inhibition [2] | growth inhibition [3] | growth inhibition [4] | growth inhibition [5] | growth inhibition [6]
19 | O=C1CNC(=O)N1Nc1ccccc1 | -9.35% | -2.55% | -2.35% | -26.6% | 4% | -5.3%
20 | COc1ccc(CC2CCCNC2C(=O)O)cc1 (stereo unspecified) | -1.65% | -13.2% | -3.55% | -38.7% | -16.6% | 10.8%
21 | CCN(CC)CCOC(=O)OCCN(CC)CC | -13.5% | -12.1% | -7.3% | 4.45% | 17.9% | -38.8%
22 | Clc1ccc2c(c1)-c1c3c(nn1-c1ccccc1)-c1ccccc1SC3O2 (stereo unspecified) | 23.3% | 10.6% | 17.9% | 19.3% | -1.5% | -13.6%
23 | CC(=O)Oc1ccc(CCNC(c2ccccc2)c2ccccc2)cc1OC(C)=O | 44% | 13.2% | 42.5% | -7.6% | -17.4% | 38.3%
24 | CCO/N=C(/CNC(=O)Oc1ccccc1)c1ccccc1 | 3.15% | 0.75% | -4.05% | 28% | 37.4% | 9.45%
25 | CN(C)c1nc(N(C)C)nc(N(C)C=O)n1 | -4.9% | -21.9% | -30.7% | -2.85% | -27.6% | -5.55%
26 | O=C(O)C1CCCCC1C(=O)O.[NH-]C1CCC1.[NH2-].[Pt+2] (stereo unspecified) | 99.2% (active) | 99.3% (active) | 99.4% (active) | 99.3% (active) | 99% (active) | 99.1% (active)
27 | COC(=O)C(C(=O)C(=O)NC1=C(Cl)C(=O)c2ccccc2C1=O)c1csc(-n2nc(-c3ccccc3)cc2-c2ccccc2)n1 (stereo unspecified) | -0.4% | -26.6% | -14.4% | 0.85% | 26.1% | -5.4%
28 | CN1c2cccc3cccc(c23)NC12CCCCC2 | 0.6% | -20.5% | -10.8% | -62.2% | 14.2% | -10.8%
29 | CCNC(=S)Nc1ccc(Cl)cc1 | 27.2% | 40.4% | 39% | -6.1% | 53.4% | 35.8%
30 | CSc1cc(/C=C/c2ccccc2)ccc1[N+](=O)[O-] | 1.65% | 0.95% | 4.95% | 15% | 14.3% | 4.45%
31 | COCc1onc(-c2ccc(OC)cc2)c1-c1ccc(OC)cc1 | 8.25% | 20.4% | 3.6% | 30.9% | 49.4% | 31.4%
32 | COc1ccc2c(ccc3[nH]c4c(C)cnc(NCCCN(C)C)c4c32)c1 | -16.6% | -7.6% | -2.7% | -3.55% | 4.05% | -7.85%
33 | Cc1cc(O[Si](C)(C)C)nc(O[Si](C)(C)C)n1 | 1.7% | -3.7% | 0.15% | -49% | -40.3% | 11.9%
34 | Cc1c(-c2ccccc2)c(=O)oc2ccc(Cl)cc12 | -34% | -8.5% | 1.1% | -9.85% | -14.9% | -15.2%
35 | CCOC(=O)c1cc2cc(Cc3ccc4[nH]c(C(=O)OCC)cc4c3)ccc2[nH]1 | -12.8% | -21.4% | -26.2% | -26.4% | -32.2% | -43.6%
36 | O=C(CCCC(=O)N/N=C/c1cccc([N+](=O)[O-])c1)N/N=C\c1cccc([N+](=O)[O-])c1 | 26.6% | 21.9% | 5.1% | 26.8% | 2.45% | 26.1%
